# Measurements as given in PubChem BioAssay (NCATS).
# Records with an inconclusive call do not appear. Entries that show only a call come without a potency. Calls of active or inactive are those of the source. Calls follow the shape of the full dose curve.
# Target: Atrial natriuretic peptide receptor 1 (Homo sapiens) (UniProt P16066)
# Experiment: Natriuretic polypeptide receptor (hNpr1) antagonism - Pilot CMLD screen (AID 1347052);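 also: HEK293 cells with hNpr1 stimulated by hNppA peptide at 0.1 nM; cGMP level read as GloSensor luciferase luminescence after agonist stimulation; series mostly up to about 9.2 µM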
# Sequence of Atrial natriuretic peptide receptor 1 (Homo sapiens) (P16066 whole entry, looked up): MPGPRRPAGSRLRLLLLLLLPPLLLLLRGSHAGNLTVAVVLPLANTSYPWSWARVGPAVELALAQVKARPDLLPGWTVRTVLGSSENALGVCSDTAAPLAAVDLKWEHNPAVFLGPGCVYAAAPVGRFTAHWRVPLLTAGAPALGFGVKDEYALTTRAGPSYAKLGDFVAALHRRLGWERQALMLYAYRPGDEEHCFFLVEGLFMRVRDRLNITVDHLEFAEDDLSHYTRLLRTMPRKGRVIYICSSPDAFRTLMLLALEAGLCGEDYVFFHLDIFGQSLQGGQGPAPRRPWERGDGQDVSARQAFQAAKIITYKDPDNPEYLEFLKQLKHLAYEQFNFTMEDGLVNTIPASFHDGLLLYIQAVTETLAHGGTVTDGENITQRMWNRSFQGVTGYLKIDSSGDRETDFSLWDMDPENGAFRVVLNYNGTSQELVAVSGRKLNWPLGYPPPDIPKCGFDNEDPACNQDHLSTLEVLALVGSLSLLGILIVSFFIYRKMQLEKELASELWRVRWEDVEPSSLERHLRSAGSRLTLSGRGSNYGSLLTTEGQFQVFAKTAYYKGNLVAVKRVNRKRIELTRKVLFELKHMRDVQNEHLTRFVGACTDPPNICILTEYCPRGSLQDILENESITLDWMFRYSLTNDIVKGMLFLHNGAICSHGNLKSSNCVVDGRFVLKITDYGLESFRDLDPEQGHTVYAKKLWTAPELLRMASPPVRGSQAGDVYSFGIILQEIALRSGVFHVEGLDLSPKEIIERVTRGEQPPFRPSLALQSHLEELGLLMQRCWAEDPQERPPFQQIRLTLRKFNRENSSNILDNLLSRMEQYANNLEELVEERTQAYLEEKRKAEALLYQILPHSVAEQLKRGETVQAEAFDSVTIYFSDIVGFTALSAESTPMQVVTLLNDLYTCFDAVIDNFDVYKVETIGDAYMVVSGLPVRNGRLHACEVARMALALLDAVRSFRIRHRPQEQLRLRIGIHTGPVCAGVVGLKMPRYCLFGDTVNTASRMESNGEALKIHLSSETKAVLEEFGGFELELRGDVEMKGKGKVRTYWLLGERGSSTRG
smiles,measurement,value
COc1ccc([C@@H](NC(=O)C(F)(F)F)C2CCCC=C2c2ccccc2)cc1OC (stereo partly specified),Potency,inactive
